Hits are enriched below; roughly 2.8% of the tested compounds scored in any of these assays.
HEK293 viab: reduces viability of HEK-293 SNCA reporter cells. HEK-293-SNCA-luc viability, GF-AFC fluorescence, 24 h. Potency, µM (series often up to 57.1 µM), without a hit: at the highest dose activity change, negative = cytotoxicity, most hits filed as cytotoxic. 0.12% of 150,000 active;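 also: potency is read from the fitted curve at half-maximal effect; 0% = DMSO-treated cells and -100% = medium-only wells without cells; nearly all actives have a fitted effect of over 30% in size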
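HEK-293-SNCA-luc cells (1500/well) plated 24 h, then exposed 24 h to a dilution series; GF-AFC added 30 min at 37C, fluorescence 405/540 nm; normalised to medium-only and DMSO wells, Hill fit.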
IP6K1 inhibitor: inhibitors of human IP6K1. Q92551. IP6K1 kinase, ADP-Glo luminescence, 2 h; stronger effect = lower value. activity change, % (series mostly up to about 58 µM). 0.81% of 140,000 active. AID 1645851; in the data active = activity change below about -25%; also: % is scaled to controls: 0 for no effect and ±100 for the full control effect
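ADP-Glo luminescence measures ADP made by human IP6K1 during a 2 h RT reaction with ATP/IP6 (mix at 1.3 mM/130 uM); top library doses 57.5 and 19.1 uM final.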
SNCA expr inh: SNCA gene expression inhibition; Potency, µM (doses to about 57.2 µM), inactives show top-dose activity change, negative = inhibition, most hits filed as inhibitors; AID 1671194; HEK-293 SNCA-luciferase knock-in, luminescence, 24 h; 0.17% of 140,000 active;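 also: potency is read from the fitted curve at half-maximal effect; plate controls were DMSO cells for no effect and cell-free wells for full effect; nearly all actives have a fitted effect of over 45% in size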
KDM5B inh: KDM5B demethylase inhibition; Q9UGL1; KDM5B demethylase, FDH-coupled NADH fluorescence (FDH is formaldehyde dehydrogenase); Potency, µM (series often up to 57.7 µM), usual class: inhibitors; 2.6% of 220,000 active; also: potency is read from the fitted curve at half-maximal effect; 0% is about no effect; nearly all actives have a fitted effect of over 70% in size
Target sequence (Q9UGL1 whole entry, looked up): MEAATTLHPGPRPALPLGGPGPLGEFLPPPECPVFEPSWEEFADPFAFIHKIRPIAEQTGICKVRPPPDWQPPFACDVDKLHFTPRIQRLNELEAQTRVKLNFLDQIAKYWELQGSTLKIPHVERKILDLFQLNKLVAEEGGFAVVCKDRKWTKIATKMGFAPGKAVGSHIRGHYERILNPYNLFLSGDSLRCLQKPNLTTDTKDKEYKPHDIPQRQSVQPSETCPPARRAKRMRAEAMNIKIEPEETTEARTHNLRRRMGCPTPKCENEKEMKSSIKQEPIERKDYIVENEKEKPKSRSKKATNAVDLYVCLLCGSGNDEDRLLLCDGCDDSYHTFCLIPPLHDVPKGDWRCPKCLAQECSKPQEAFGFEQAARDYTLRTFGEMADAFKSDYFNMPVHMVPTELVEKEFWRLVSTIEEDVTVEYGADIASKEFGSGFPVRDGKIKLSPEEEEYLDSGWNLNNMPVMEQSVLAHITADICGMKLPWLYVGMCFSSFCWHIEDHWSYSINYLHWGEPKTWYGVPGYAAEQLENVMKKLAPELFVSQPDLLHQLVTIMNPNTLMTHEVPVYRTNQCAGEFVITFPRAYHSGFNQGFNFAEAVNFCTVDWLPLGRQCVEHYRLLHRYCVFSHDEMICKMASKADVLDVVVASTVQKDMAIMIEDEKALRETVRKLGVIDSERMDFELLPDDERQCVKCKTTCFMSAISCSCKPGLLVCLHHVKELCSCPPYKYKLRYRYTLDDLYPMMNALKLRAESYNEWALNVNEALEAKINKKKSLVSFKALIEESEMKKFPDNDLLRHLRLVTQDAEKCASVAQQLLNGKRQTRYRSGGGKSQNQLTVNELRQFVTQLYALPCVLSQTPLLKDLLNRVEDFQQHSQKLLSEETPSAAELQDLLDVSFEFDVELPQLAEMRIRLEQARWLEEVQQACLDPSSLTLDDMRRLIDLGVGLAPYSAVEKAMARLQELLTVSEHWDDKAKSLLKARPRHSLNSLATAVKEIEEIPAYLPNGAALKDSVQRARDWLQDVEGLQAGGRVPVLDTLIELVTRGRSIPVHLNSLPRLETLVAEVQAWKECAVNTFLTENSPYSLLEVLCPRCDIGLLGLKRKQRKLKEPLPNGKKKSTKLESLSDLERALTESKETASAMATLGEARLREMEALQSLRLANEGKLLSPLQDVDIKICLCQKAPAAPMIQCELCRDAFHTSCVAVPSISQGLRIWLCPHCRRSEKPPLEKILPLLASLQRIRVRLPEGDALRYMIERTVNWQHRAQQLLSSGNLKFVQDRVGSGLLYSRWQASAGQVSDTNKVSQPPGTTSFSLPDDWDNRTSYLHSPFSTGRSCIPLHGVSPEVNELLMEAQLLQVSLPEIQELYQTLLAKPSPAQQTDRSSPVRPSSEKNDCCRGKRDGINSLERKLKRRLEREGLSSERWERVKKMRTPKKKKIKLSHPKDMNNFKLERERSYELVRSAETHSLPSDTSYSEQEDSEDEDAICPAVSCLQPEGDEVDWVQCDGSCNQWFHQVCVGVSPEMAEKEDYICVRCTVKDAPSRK
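Inhibition is measured as reduced NADH fluorescence generation from FDH coupling to formaldehyde release. Truncated KDM5BΔAP at 200 nM final acts on H3K4me3 peptide (12.5 µM in substrate mix) in pH 7.5 HEPES buffer with Tween-20, 30 min, room temperature.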
* marks the source's active call; other numbers are inactive results; i = inactive; ? = inconclusive; / = no result shown; [ ] = dose if it differs, or a comment. Unless noted, calls follow the shape of the dose curve; as a rule, active = well fitted curve in the direction sought with a large enough effect; inconclusive = small, poorly fitted or top-dose-only effect, or another doubt; inactive = no such curve, though single readings can be large; an effect the other way counts as inactive or inconclusive.

SMILES	HEK293 viab	IP6K1 inhibitor	SNCA expr inh	KDM5B inh
COc1ccc2cc(CN3CCCC(C#N)C3)c(-c3cccs3)nc2c1 (stereo unspecified)	-6%	13	0%	32µM*
O=C(Cc1c[nH]c2ncc(-c3ccc(Oc4ccccc4)cc3)cc12)NCc1cccnc1	?	-15	?	?
COCc1cc(NCCSCc2ccccc2C)ncn1	3%	-16	14%	i
Cc1ccccc1NC(=O)Cc1c[nH]c2ncc(-c3cnn(C)c3)cc12	4%[87.6 µM]	3	58%[87.6 µM]	?
C[C@]1(CO)[C@H]2Cc3sc(-c4ccccc4)nc3[C@@H](CC(=O)O)[C@]2(C)CC[C@H]1O	2%[87.6 µM]	-1	0%[87.6 µM]	32µM*
COc1ccc(C(=O)N[C@@H]2CN(c3ccccn3)C[C@H]2CN(C)C)c(OC)c1	-15%	23	1%	28µM*
O=C(Nc1cccc2ncccc12)c1cccc([N+](=O)[O-])c1	/	/	/	i
CCCCOc1ccc(NC(=O)c2ccccc2)c2cccnc12	/	/	/	i
CCc1nccc(CN2CCC(c3nn(C)c(=O)n3CC)CC2)n1	3%	-2	10%	16µM*
CCCCn1c(=O)c(C(=O)NCCc2ccccc2)nc2cccnc21	-4%	5	-24%	/
CN1CC(=O)N(C2CCCNCC2)Cc2c(NCC3CCCCC3)ncnc21 (stereo unspecified)	4%	-2	11%	?
CCOc1cc(=O)n2c(c1C(=O)Nc1cccc(OC)c1)CCCC2	-3%	4	30%	i
COC1CCCN(c2ccc(C(=O)NCCCn3ccnc3C(C)C)cn2)C1 (stereo unspecified)	-8%	3	7%	?
O=C(Nc1ccc(F)cc1)c1ccc2c(c1)OCCN(C1CCC1)C2	-16%[87.6 µM]	-4	57%[87.6 µM]	32µM*
CC(C)c1noc(-c2cccn3c(CNC(=O)c4ccccc4Cl)nnc23)n1	4%	-2	-13%	10µM*
O=C(O)CCc1cccc(Cl)c1Cl	/	/	/	i
COc1ccc(C(=O)NCc2nnc3ccc(-c4ccc(C)cc4)nn23)c(C)c1	-8%	10	-16%	28µM*
Cc1noc2c(NCC3CCOCC3)cc(-c3ccc(F)cc3)nc12	-2%[87.6 µM]	-16	?	?
C[C@@H](N)C(=O)N1CCC(n2nccc2NC(=O)Nc2cccc(F)c2)CC1	-6%	-11	8%	?
COc1cc2c(cc1OC)C(C[C@H]1CN(S(=O)(=O)c3ccc(C#N)cc3)CC[C@H]1CC(=O)O)=NCC2	15%	-8	15%	28µM*
COc1ccc(C(=O)Nc2ccc(-c3noc([C@@H]4CCCN4Cc4ccc(OC(F)(F)F)cc4)n3)cn2)cc1	-7%	-2	-12%	?
COc1ccc(NC(=O)Nc2cccc(-c3ccc(N4CCOCC4)nn3)c2)cc1F	-26%	-14	20µM*	?
COC1CCCN(c2cc(-c3cccnc3)nc3c(C)noc23)C1 (stereo unspecified)	10%[87.6 µM]	1	-8%[87.6 µM]	i
O=C(CCCc1ccccc1)Nc1ccc(OC2CCNCC2)nc1	2%	7	100%	18µM*
Cc1cccc(NC(=O)c2cc3n(n2)CC(c2ccc4c(c2)OCO4)OC3)c1 (stereo unspecified)	6%	-8	-9%	?
SMILES	HEK293 viab	IP6K1 inhibitor	SNCA expr inh	KDM5B inh
O=C(c1ccc(Cl)s1)N1CCCC2(C1)Nc1cccnc1NC2=NC1CCCC1 (stereo unspecified)	-22%	0	-17%	28µM*
Cc1ccc(F)c(NC(=O)[C@@H]2COCC(=O)N2Cc2ccc(F)cc2)c1	4%	-2	?	40µM*
CN(Cc1ccccc1)C(=O)c1ccc2c(c1)NC(C)(CCCCN1CCOCC1)CO2 (stereo unspecified)	9%[87.6 µM]	-5	?	?
COc1ccc(C(=O)Nc2nc3c(s2)C[C@@H]2[C@](C)(CO)[C@H](O)CC[C@@]2(C)[C@@H]3CC(=O)N(C)Cc2ccccc2)cc1	?	2	?	?
COCC(=O)NC[C@H]1CCN(Cc2ccc(C#N)cc2)C[C@H]1N(C)C	-7%[12.5 µM]	12	38%	18µM*
Cc1nc2ncccn2c1C(=O)N1CCn2nc(CO)cc2C1	3%	-11	15%	32µM*
COc1cccc(Nc2ncc3c(n2)C(C)(C(=O)Nc2nc(C)cs2)CC3)c1 (stereo unspecified)	-15%[87.6 µM]	-10	-7%[87.6 µM]	35µM*
Cc1ccccc1-c1cc2c(ccn2C)c(C(=O)NCCc2cnc[nH]2)n1	-17%[87.6 µM]	9	30%[87.6 µM]	40µM*
N#Cc1ccc(CSc2ccccc2C(=O)Nc2ccc3c(c2)OCO3)cc1	/	/	/	i
COc1ccc(C(=O)Nc2cc(NC(=O)C(C)C)ccc2C)cc1F	/	/	/	i
COc1ncccc1-c1ccnc(-c2nnc(C)n2C2CCCCC2)c1	-16%[87.6 µM]	-5	?	28µM*
c1cc(-c2noc([C@@H]3CCCN3Cc3ncc[nH]3)n2)cc(N2CCOCC2)n1	5%[87.6 µM]	13	0%[87.6 µM]	32µM*
Cc1ccccc1-c1nc2cnccn2c1NCCC(=O)N1CCC(C)CC1	14%	19	?	28µM*
Cc1cccc(-c2cccc(CN3CCC(NC(=O)Nc4ccc(Cl)cc4)CC3)c2)c1	?	-1	20µM*	/
Cc1ccccc1-c1nc(N2CCOCC2)cc2c1CN(c1ccccc1)C2=O	-3%[87.6 µM]	14	0%[87.6 µM]	35µM*
Cc1ccc(C(=O)NC(c2cccnc2)c2ccc(C)c(C)c2)cc1 (stereo unspecified)	/	/	/	i
CN(c1ccccc1)c1cc(=O)c2ccnc(-c3ccncc3)c2o1	2%[87.6 µM]	-23	26%[87.6 µM]	i
COc1cc(-c2nc(-c3c(C)noc3C)cc3cc(C)oc23)ccn1	-7%[87.6 µM]	8	19%[87.6 µM]	35µM*
Cn1ccc(NC(=O)c2cc(-c3ccccc3F)cc3c2OCCN3Cc2cccnc2)n1	-19%	-17	-39%	28µM*
Cc1cc(CNC(=O)c2cc(-c3ccc(CO)cc3)cc3c2OCCN3C)no1	1%[87.6 µM]	-15	-17%[87.6 µM]	32µM*
C=CCNC(=O)NC(=O)Cn1cnc2c1c(=O)n(C)c(=O)n2C	/	/	/	i
COc1cccc(C(=O)N[C@@H]2CN(Cc3cccnc3)C[C@H]2CN(C)C)c1OC	-14%	19	-2%	?
COc1cccc(NC(=O)Cn2c(N3CCc4ccccc4C3)nc(C)cc2=O)c1	?	9	?	11µM*
COc1ccc(S(=O)(=O)N2CCC3(CC2)N=C(c2cccs2)C(=O)N3)cc1	/	/	/	i
OCC1CN(c2ncccn2)CC12CCN(Cc1cccc3[nH]ccc13)CC2 (stereo unspecified)	-1%	1	37%	32µM*
Cc1cccc(CNc2ncncc2-c2nc(-c3ccccc3)no2)c1	4%	-1	5%	?
CN1CC2(CCN(Cc3ccccn3)CC2)CC1C(=O)N1CCOCC1 (stereo unspecified)	4%	-4	44%	20µM*
CCc1ccccc1NC(=O)CN(C)C(=O)C1CCN(c2ccc(C#N)cn2)CC1	/	/	/	i
CCc1ccccc1NC(=O)Cn1ccn2nc3c(c2c1=O)CCCC3	3%	-4	-36%	35µM*

Screening results: PubChem BioAssay, National Center for Advancing Translational Sciences (NCATS)
